This passage reports outcome results from PubChem BioAssay AID1726 (National Center for Advancing Translational Sciences (NCATS), 2009).

This assay concerns the target Epidermal growth factor receptor (Homo sapiens) (UniProt P00533). Description: Assay for Inhibitors of the ERK Signaling Pathway using a Homogeneous Screening Assay: EGFR T790M/L858R Kinase Inhibition. Conditions: series mostly up to 65.8 µM. An excerpt: qHTS Assay for Inhibitors of the ERK Signaling Pathway using a Homogeneous Screening Assay
NIH Chemical Genomics Center [NCGC]
NIH Molecular Libraries Screening Centers Network [MLSCN]
Assay Submitter (PI): Dr. Wei Zheng, NCGC/NIH
The Ras/extracellular-signal-regulated kinase (ERK) mitogen activated protein (MAP) kinase signaling pathway (ERK1/2 cascade) plays is a key role in transmitting signals from the cell surface to the nucleus (Nishida and Gotoh 1993; Chang and Karin, 2001). The cascade is initiated by the small G-protein Ras, which recruits Raf […], where activation occurs. Alternatively, this pathway can be activated by elevating intracellular cAMP.
Activation of the ERK pathway is essential in increased cell division and cell survival. Sustained and constitutive activation of the ERK pathway, however, has been linked to uncontrolled cell proliferation, increased cell survival, and tumor progression. Thus, the ERK has been as an attractive target for cancer chemotherapy in the past few years (Sebolt-Leopold and Herrera, 2004). […]
The HTRF kinase assay (components supplied as kit by Cisbio) was chosen for the EGFR and EGFR mutant enzyme assays that applied the time resolved fluorescence resonance energy transfer (TR-FRET) principle. […]

Inconclusive results are not listed. Activity calls are given as the source filed them. Calls come from the whole dose curve; as a rule, active = well fitted curve in the direction sought with a large enough effect; inconclusive = small, poorly fitted or top-dose-only effect, or effect the other way, or another doubt; inactive = no such curve, though single readings can be large or run the other way.

Sequence of Epidermal growth factor receptor (Homo sapiens) (P00533 whole entry T790M/L858R, looked up): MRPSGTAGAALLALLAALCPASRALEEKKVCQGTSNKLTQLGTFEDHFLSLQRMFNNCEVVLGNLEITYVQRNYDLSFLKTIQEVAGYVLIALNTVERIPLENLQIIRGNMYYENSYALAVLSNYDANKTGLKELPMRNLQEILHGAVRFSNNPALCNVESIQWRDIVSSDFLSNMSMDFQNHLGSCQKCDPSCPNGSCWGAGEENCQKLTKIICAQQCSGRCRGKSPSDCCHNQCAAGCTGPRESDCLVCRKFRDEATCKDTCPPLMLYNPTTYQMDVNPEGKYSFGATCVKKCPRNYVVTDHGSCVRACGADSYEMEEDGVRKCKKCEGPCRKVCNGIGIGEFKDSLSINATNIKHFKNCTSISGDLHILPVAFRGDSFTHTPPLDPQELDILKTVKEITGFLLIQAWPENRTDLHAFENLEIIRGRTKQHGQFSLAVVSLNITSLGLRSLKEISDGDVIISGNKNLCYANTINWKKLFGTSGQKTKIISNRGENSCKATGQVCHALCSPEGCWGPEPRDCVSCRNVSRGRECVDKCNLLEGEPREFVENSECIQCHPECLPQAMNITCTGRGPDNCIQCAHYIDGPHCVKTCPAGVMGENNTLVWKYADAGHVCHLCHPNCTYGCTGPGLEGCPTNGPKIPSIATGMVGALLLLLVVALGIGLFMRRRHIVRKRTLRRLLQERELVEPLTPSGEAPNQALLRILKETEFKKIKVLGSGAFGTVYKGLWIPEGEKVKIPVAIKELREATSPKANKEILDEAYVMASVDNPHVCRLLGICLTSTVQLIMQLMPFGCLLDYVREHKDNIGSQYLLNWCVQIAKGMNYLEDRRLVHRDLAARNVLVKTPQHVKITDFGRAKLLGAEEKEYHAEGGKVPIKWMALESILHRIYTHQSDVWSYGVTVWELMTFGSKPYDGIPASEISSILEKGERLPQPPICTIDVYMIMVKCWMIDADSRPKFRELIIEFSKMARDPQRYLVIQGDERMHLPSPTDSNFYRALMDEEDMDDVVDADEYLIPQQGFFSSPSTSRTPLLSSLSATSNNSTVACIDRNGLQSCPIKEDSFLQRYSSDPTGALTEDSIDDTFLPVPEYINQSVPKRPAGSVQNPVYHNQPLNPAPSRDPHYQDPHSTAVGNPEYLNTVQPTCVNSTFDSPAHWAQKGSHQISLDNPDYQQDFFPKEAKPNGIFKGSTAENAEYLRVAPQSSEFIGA

Regarding `Cc1nc2c(=O)n(C)c(=O)nc-2n(C)n1`, the compound was classed as inactive.

As to `CN1CCN(c2cccc3c2C(=O)c2ccccc2C3=O)CC1`, the compound was called inactive.
